Consider 104 compounds from PubChem BioAssay AID1578 (Sanford-Burnham Center for Chemical Genomics, 2009).

Where “and” joins values, the source holds several entries; their conditions need not be identical. Equal entries are not always repeated. The campaign covered roughly 290,000 compounds. About 3,000 (1%) were called active. For the sample, actives were picked, then their nearest neighbours and some compounds at random. Values without a mark were called inactive. Cut-off read from the data, not from the text of the source: active = inhibition mostly above about 36% (no sharp cut-off); inactive = mostly below about 34%.

This assay is described as follows: inhibition of NOD1-driven NF-kB reporter – cell-based, luminescence, uHTS, primary screen (AID 1578).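 Note: HEK-293T reporter cells stimulated with the NOD1 agonist gamma-tri-DAP.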 To be noted: NOD1-driven NF-kB luciferase reporter cells, at 4 µM, active compounds read high. A general note: Reporter assays use an easily measured gene product as a stand-in for the process of interest.
Take `CCOP(=O)(c1ccc(N(C)C)cc1)C(O)c1ccccc1` (centres undefined): the inhibition is -12.2%.
As to `Cc1c(C(C)C)c(=O)n(-c2ccc(S(=O)(=O)NC3CC3)cc2)n1C`, the inhibition was -14.8%.
On to `O=[N+]([O-])c1cc([N+](=O)[O-])c(Oc2c(Cl)cccc2Cl)cc1NN1CCCCC1`, for which the inhibition is -4.9%.
With `Cc1nc2ccccn2c1C(=O)/C=C/c1cccc([N+](=O)[O-])c1` the figure was 101% (active); with `CSc1cccc(NC(=O)CCn2c(=O)c3cccn3c3cccnc32)c1`, -16.4%.
On to `Cc1ccccc1-c1nc(CN2CCCC2c2ccc(F)cc2)c(C)o1` (centres undefined), for which the inhibition is -29.5%.
With `CCOC(=O)/C(=N\Nc1ccccc1)P(=O)(c1ccccc1)c1ccccc1` the figure was 43.4% (active); with `COc1cc(Br)c(CN2CCCN(C)CC2)cc1OC`, -24.3%.
With `Cc1noc(C)c1CSc1cc(C)c2ccccc2n1` the figure was -32.2%; with `COc1cc(Br)c(/C=C/c2ccc3cccc(O)c3n2)cc1OC`, 11.8%.
With `COc1ccc(NC(=O)Nc2cccc3ccccc23)c(OC)c1` the figure was 19.9%; with `CCCn1c(N)c(Sc2ccccc2)c(=O)n(CCC)c1=O`, 17.2%.
Take `O=C(CCl)Nc1ccc(N2CCCCCC2)cc1`: the inhibition was 65.3% (active).
In the case of `NC(=S)NN=C1c2cc(OCCN3CCOCC3)ccc2-c2ccc(OCCN3CCOCC3)cc21`, the inhibition was 42.8% (active).
As to `COc1ccc(NC(=O)c2cc([N+](=O)[O-])ccc2N2CCCCC2)cc1`, the inhibition was -27.2%.
For `CCOC(=O)C1=C(CSc2nc3ccccc3s2)NC(=O)NC1c1ccc(OC)cc1` (centres undefined), the inhibition was 67.5% (active).
On to `CCCc1cc(=O)[nH]c(/N=C(\N)Nc2ccccc2)n1`, for which the inhibition was -6.1%.
As to `CC(=O)Nc1c(C)cc(S(C)(=O)=O)cc1C`, the inhibition is -12.2%.
With `COc1ccc(C(=O)NC(=S)Nc2ccc(CN3CCOCC3)cc2)cc1`, the inhibition is -0.3%.
With `O=c1c2sc(-c3ccccc3)cc2nc2n1CCC2`, the inhibition was -26.3%.
Take `O=C(Cc1cccs1)NNC(=S)NCc1ccco1`: the inhibition is -26.1%.
Regarding `N#CC(c1nc2ccccc2nc1OCCO)S(=O)(=O)c1ccccc1` (centres undefined), the inhibition was -3.6%.
In the case of `O=C(O)CSc1c(-c2ccccc2)c2cc(Cl)ccc2[nH]c1=O`, the inhibition was -28.5%.
In the case of `COc1ccc2c(/C=N/NS(=O)(=O)c3ccc(C)cc3)c[nH]c2c1`, the inhibition is -6.6%.
Consider `CN1CCCC1=Nc1c2c(nc3ccccc13)N(C)CC2`, for which the inhibition is -12.3%.
Turning to `C=CCSc1nc(C)c(Cc2cccc3ccccc23)c(=O)[nH]1`, the inhibition is 41.9% (active).
For `COc1cc(-c2c(-c3cc(OC)c(OC)c(OC)c3)noc2C)ccc1F` the value was -21.2%.
With `CCOC(=O)c1c(N)sc(C(=O)Nc2ccccc2)c1C` the figure was -18.7%; with `Cc1noc2ncnc(N3CCN(c4ccc(F)cc4)CC3)c12`, -41.6%.
Turning to `CC(=O)c1c(C)oc2c1C(=O)c1ccccc1C2=O`, the inhibition was 79.5% (active).
For the compound `O=C(Nc1cccc(Cl)c1)Nc1nnc(CSCCOc2ccc(Cl)cc2)s1`, the inhibition was 67.8% (active).
`OCCNCCCCOc1cccc(Br)c1`: the inhibition is 75.8% (active).
For `Cc1[nH]n2c(=O)cc(C(C)C)nc2c1-c1ccccc1` the value was -8.4%.
Regarding `CC(C)C1CC(c2ccccc2)(C(CN)CO)CCO1` (centres undefined), the inhibition was -22.3%.
Turning to `COc1ccc(CNc2cccc3[nH]c(C(F)(F)F)nc23)cc1`, the inhibition is 6%.
Take `CN=c1scc(-c2cccs2)n1/N=C/c1ccccc1O`: the inhibition is 107% (active).
Regarding `Cc1ccc(S(=O)(=O)N2CCN(c3ccc([N+](=O)[O-])cn3)CC2)cc1`, the inhibition is -9.1%.
Regarding `O=S(=O)(O)c1nc2ccccc2n1Cc1ccccc1`, the inhibition was 82.8% (active).
On to `Cc1ccc2nc(NC(=O)COC(=O)c3ccccn3)sc2c1`, for which the inhibition was -22%.
For `CCC(C(=O)c1ccc2ncccc2c1)c1ccccc1` (centres undefined) the value was -3.6%; for `C#CC(=O)N(c1ccc(OC)c(OC)c1)C(C(=O)NC1CCCC1)c1cccs1` (centres undefined), 79.9% (active); for `O=c1[nH]nc(SCCS(=O)(=O)c2ccc(F)cc2)n1-c1ccccc1`, -11.2%.
Turning to `Cc1cc(NS(=O)(=O)c2ccc(NC(=O)c3ccco3)cc2)no1`, the inhibition is 9.2%.
`COc1ccc(CNC(=O)CSc2nnc(NC(=O)c3ccccc3F)s2)cc1`: the inhibition was -52.7%.
For the compound `CCCC(C)NC(=O)c1cc(Cl)ccc1OC` (centres undefined), the inhibition was -0.3%.
For `Brc1cccc(CN2CCCCCC2)c1`, the inhibition is -23%.
Regarding `COc1cc(OC)cc(C(=O)NNC(=S)NC2CC2)c1`, the inhibition is -35.8%.
As for `COc1cc(/C=N/NC(=O)c2ccncc2)ccc1OC(=O)c1ccco1`, the inhibition was 29.2%.
Regarding `CC1CCN(C(=O)c2ccccc2NC(=O)c2cccc(S(=O)(=O)N3CCOCC3)c2)CC1`, the inhibition was -2.3%.
For `CCc1ccccc1NC(=O)CCC(=O)N1CCSc2ccccc21`, the inhibition was -3%.
For `CCOC(=O)c1nc2nc(C)cc(=O)n2[nH]1`, the inhibition is -8.6%.
With `NC(=O)CN1C(=O)C(O)(CC(=O)/C=C\C=C\c2ccccc2)c2ccccc21` (centres undefined), the inhibition was 17.8%.
Take `Cc1nn(Cc2ccccc2)c(C)c1/C=N/NC(=O)c1cccnc1`: the inhibition was 25.8%.
In the case of `O=C(NCc1ccco1)Nc1ccc(OC(F)(F)F)cc1`, the inhibition is -6.5%.
Take `Fc1ccc2c(c1)C(c1ccncc1)=NNC(c1ccccc1)=N2`: the inhibition is 16%.
On to `Cc1c(NS(=O)(=O)c2ccc3c(c2)NC(=O)CC(=O)N3)cccc1[N+](=O)[O-]`, for which the inhibition was -6.1%.
`CCC(C)(C(=O)NC1CCCCC1)N(C(=O)CC1NC(=O)NC1=O)c1c(C)n(C)n(-c2ccccc2)c1=O` (centres undefined): the inhibition was -11.2%.
With `O=C(Nc1cc(-c2ccccc2)[nH]n1)c1ccc(Cl)cc1` the figure was 4.7% and -2.2%; with `Cc1nc([N+](=O)[O-])c(Br)n1CC(=O)c1ccccc1`, 28.9%; with `CCOCCc1nnc(NC(=O)C(C)Oc2ccccc2)s1` (centres undefined), -60.4%.
`COc1cc(-c2nnc(SCC(=O)N(Cc3ccccc3)C(C)(C)C)o2)cc(OC)c1OC`: the inhibition is 10.5%.
For `CC(C)(C)c1cc(C(c2cccnc2)N2CCN(CCO)CC2)cc(C(C)(C)C)c1O` (centres undefined) the value was 67.2% (active); for `C=CCNC(=S)N/N=C/c1ccc(-c2ccc(Br)cc2)o1`, -6.5%.
For `O=C(Nc1ccc(Br)cc1)c1cccc(S(=O)(=O)Nc2cnc3ccccc3c2)c1` the value was 48.2%; for `CCC(C)C(Nc1ncnc2scc(-c3ccccc3)c12)C(=O)O` (centres undefined), -21%.
On to `O=Cc1c(NCCN2CCOCC2)c2ccccc2[nH]c1=O`, for which the inhibition is 59.2% (active).
As for `CC1CCc2nc(/C(C#N)=C/c3cccnc3)sc2C1` (centres undefined), the inhibition was -52.3%.
For `O=C1CCCN1S(=O)(=O)c1ccc(F)cc1` the value was 5.5%.
For `COCCNC(=S)N1CCOCC1` the value was -13.4%.
Regarding `CN(C1CCCCC1)S(=O)(=O)c1ccc(NC(=O)c2ccco2)cc1`, the inhibition was 1.3%.
Consider `O=C(c1n[nH]c(=O)c2ccccc12)N1CCN(Cc2ccc3c(c2)OCO3)CC1`, for which the inhibition was 3.4%.
As for `O=C(NCCc1ccccc1)c1cccc2c1C(=O)N(C1CCCCC1)C2`, the inhibition is -19.5%.
For `COc1ccc(-c2nnc(SCC(=O)N3c4ccccc4Sc4ccccc43)o2)cc1`, the inhibition is -16.3%.
With `CSc1nnc2c3cc(F)ccc3n(Cc3ccccc3)c2n1` the figure was -1.5%.
For `CC(C)c1nc(NCCO)c(C#N)c2c1CCCC2` the value was 81% (active); for `COc1cc(/C=N/NC(=O)CCOc2ccccc2C)cc(Br)c1O`, -26.7%.
Consider `CCOC(=O)Cc1[nH]nc2c1C(c1ccsc1)C(C#N)=C(N)O2` (centres undefined), for which the inhibition was -16.3%.
With `C=CCNCCCCOc1cccc(Br)c1` the figure was 11.4%; with `CCN1CCN(c2nc3ccccc3nc2C(C#N)C(=O)OC2CCCCC2)CC1` (centres undefined), 81.8% (active); with `CN1CCN(C(=S)SCC(=O)Nc2nc(-c3ccccc3)c(-c3ccccc3)o2)CC1`, -3.5%.
Consider `COc1ccccc1CNC(=O)C1CCN(C(=O)c2sccc2-n2cccc2)CC1`, for which the inhibition was -18.4%.
As for `CCN(CC(=O)NCc1ccc(Cl)cc1)C(=O)/C=C/c1cccs1`, the inhibition was -23.9%.
With `CCCN(CCC)C(=O)c1c(NC(=O)CC)sc2c1CCCCC2` the figure was 50.3% (active); with `COc1cccc(N(C(=O)c2sc(C)nc2C)C(C(=O)NCC2CCCO2)c2ccccc2)c1` (centres undefined), -28.5%; with `N#CCC(=O)Nc1ccc(C(=O)OCC(=O)NCCCc2ccccc2)cc1`, 5.1%.
As to `Cc1noc(C(=O)NCc2ccco2)c1Cl`, the inhibition was -14.8%.
With `Cc1cccc(CCNC(=O)CNS(=O)(=O)c2ccc3nc(C)sc3c2)c1` the figure was 12.4%.
Consider `COc1cc(-c2cc(-c3ccccc3)nc(SCC(=O)O)c2C#N)cc(OC)c1OC`, for which the inhibition is -3.4%.
With `Cc1ccc(S(=O)(=O)N2Cc3ccccc3CC2C(=O)Nn2cnnc2)cc1` (centres undefined) the figure was -8.2%.
For `CCN1/C(=C/C=C/C=C/c2sc3ccccc3[n+]2CC)Sc2ccccc21` the value was 66.1%; for `CCOC(=O)c1cccc(N2C(=O)C3C4C=CC(CC4)C3C2=O)c1` (centres undefined), 7.8%.
For `O=C(/C=C/c1ccccc1Br)c1ccc2c(c1)OCO2`, the inhibition was -20%.
In the case of `CCN=C1NN=C(c2cc(C)n(Cc3ccco3)c2C)CS1`, the inhibition was 81.7% (active).
Regarding `Cc1ccc(CNc2nc(Cl)c(C#N)s2)cc1`, the inhibition is 63.4% (active).
As for `COc1ccc(NC(=S)Nc2ccccn2)cc1`, the inhibition was 6.6%.
Turning to `Cc1nn(C)c(Cl)c1NC(=O)OCc1ccc(Cl)cc1Cl`, the inhibition is 68.3% (active).
Regarding `C/C(N)=C(/C#N)C(=O)COC(=O)c1cccc(O)c1`, the inhibition is -29.6%.
In the case of `Cc1cc(=O)[nH]c(SCC(=O)Nc2ccc(F)c([N+](=O)[O-])c2)n1`, the inhibition was -19.5%.
As for `CCC1=Nc2cc(C(=O)NCC3CCCO3)ccc2Sc2ccc(Cl)cc21` (centres undefined), the inhibition was 1%.
For the compound `CCN1CCN(C(c2cccs2)C(C)NC(=O)c2ccco2)CC1` (centres undefined), the inhibition was 5.5%.
With `CC(=O)C1=C(O)C(=O)N(Cc2ccco2)C1c1cccc(F)c1` (centres undefined), the inhibition is -28%.
As to `CCCCN1CN(S(=O)(=O)c2ccc(OC)cc2)c2nc3ccccc3nc21`, the inhibition is -13.8%.
With `CN(CCO)c1cnccn1`, the inhibition was -22.7%.
In the case of `COc1ccc(C(=O)Nc2ccc3c(c2)CCCN3C(=O)c2cccs2)c(OC)c1`, the inhibition was 21.1%.

What is called inhibition is the change of the read-out against control, counted positive when it falls.
